# Measured values reported in the antibiotic and cytotoxicity screens of Wong et al. (2023).
# The campaign covered roughly 39,000 compounds. About 1,500 (3.8%) were called active. The sample holds actives, similar compounds and a random draw of the others, so the mix is not that of the screen.
# Test system: HSkMC (human skeletal muscle cells)
# Test: cytotoxicity call (relative viability < 0.9)
# Details: 10 µM
row,SMILES,cytotoxicity call
1,Cc1ccc(OC(=O)N(C)C[C@@H]2OCc3ccccc3-c3ccccc3C(=O)N([C@@H](C)CO)C[C@@H]2C)cc1,inactive
2,C[C@@H]1CN([C@H](C)CO)C(=O)c2cc(NC(=O)Nc3ccc4c(c3)OCO4)ccc2O[C@@H](C)CCCCO[C@@H]1CN(C)Cc1ccc(Cl)c(Cl)c1,inactive
3,O=c1[nH]cc(/N=C/c2ccncc2)c(=O)[nH]1,inactive
4,Nc1nc(=O)c2nc(C(=O)O)cnc2[nH]1,inactive
5,COCC#Cc1cnc2c(c1)C(=O)N([C@@H](C)CO)C[C@H](C)[C@@H](CN(C)C(=O)CN1CCOCC1)O2,inactive
6,Cc1onc(-c2ccccc2)c1C(=O)NC1C(=O)N2C1SC(C)(C)C2C(=O)[O-].[Na+] (stereo not drawn),inactive
7,COc1ccc2c3c([nH]c2c1)[C@H](CO)N(C[C@]13CCN(CC1)C(=O)Nc1c(noc1C)C)C(=O)Nc1ccc(cc1)F,inactive
8,C[C@H]1CN([C@@H](C)CO)C(=O)c2cccc(NC(=O)Nc3cccc4ccccc34)c2O[C@@H]1CN(C)C(=O)NC1CCCCC1,inactive
9,C[C@@H]1CN([C@@H](C)CO)C(=O)Cc2cc(NS(=O)(=O)c3ccccc3)ccc2O[C@H]1CN(C)Cc1ccc(Oc2ccccc2)cc1,inactive
10,C[C@@H]1CN([C@@H](C)CO)C(=O)c2cccc(NC(=O)c3ccc(-c4nccs4)cc3)c2O[C@@H]1CN(C)Cc1ccc(C(F)(F)F)cc1,inactive
11,C[C@H](CO)N1C[C@H](C)[C@@H](CN(C)Cc2ccc3c(c2)OCO3)Oc2ccc(NC(=O)Nc3ccc(C(F)(F)F)cc3)cc2C1=O,active
12,C[C@H](CO)N1C[C@H](C)[C@H](CN(C)C(=O)Nc2ccc3c(c2)OCO3)OCCCC[C@H](C)Oc2ccc(NC(=O)CCCCCC(=O)Nc3ccccc3N)cc2C1=O,inactive
13,CCc1nccn1CC(=O)N[C@H]1C[C@@H](C(=O)OC)N(C)C1,inactive
14,C[C@H](CO)N1C[C@H](C)[C@H](CN(C)S(=O)(=O)c2ccc(Cl)cc2)OCCCC[C@H](C)Oc2ccc(NC(=O)c3ccncc3)cc2C1=O,inactive
15,C=CCC[C@H](Cc1ccc(F)cc1)C(=O)O[C@@H](CNC(=O)[C@@H](CC=C)CC(=O)N[C@@H](CO)Cc1ccccc1)c1ccccc1,inactive
16,COc1cccc(NC(=O)N(C)C[C@@H]2OCc3ccccc3-c3c(n(C)c4ccccc34)C(=O)N([C@@H](C)CO)C[C@H]2C)c1,inactive
17,C[C@H]1CN([C@@H](C)CO)C(=O)c2ccccc2-c2ccccc2CO[C@@H]1CN(C)Cc1ccccc1C(F)(F)F,active
18,C[C@H]1CN([C@@H](C)CO)C(=O)c2cc(NS(=O)(=O)c3ccccc3)ccc2O[C@H]1CN(C)Cc1ccc(-c2ccccc2)cc1,inactive
19,CCS(=O)(=O)NCC[C@@H]1CC[C@@H](NC(=O)Cc2ccccn2)[C@H](CO)O1,inactive
20,CN1C(=O)c2cc(NC(=O)C3CCOCC3)ccc2OC[C@@H]2O[C@@H](CC(=O)NCc3ccccc3F)CC[C@@H]21,inactive
21,Cc1noc(C)c1S(=O)(=O)N(C)C[C@H]1Oc2ccc(NC(=O)Cc3ccccc3)cc2CC(=O)N([C@H](C)CO)C[C@H]1C,inactive

row,SMILES,cytotoxicity call
1,C[C@@H]1CN([C@@H](C)CO)C(=O)c2cc(NC(=O)c3ccccc3)ccc2O[C@@H](C)CCCCO[C@@H]1CN(C)S(=O)(=O)c1ccc(F)cc1,inactive
2,CO[C@@H]1CN(C)C(=O)c2cc(NC(=O)c3ccccc3)ccc2OC[C@H](C)N(C(=O)CN(C)C)C[C@@H]1C,inactive
3,C[C@H]1CCCCO[C@H](CN(C)C(=O)C2CCCCC2)[C@@H](C)CN([C@@H](C)CO)C(=O)c2cc(NC(=O)Nc3cccc4ccccc34)ccc2O1,inactive
4,C[C@H]1CN([C@@H](C)CO)C(=O)c2cc(NC(=O)Nc3ccc(C(F)(F)F)cc3)ccc2O[C@H]1CN(C)Cc1ccc(C(F)(F)F)cc1,active
5,C[C@H](CO)N1C[C@H](C)[C@H](CN(C)S(=O)(=O)c2ccccc2)Oc2ccc(NC(=O)Cc3ccccc3)cc2C1=O,inactive
6,C[C@H]1CN([C@@H](C)CO)C(=O)c2cc(NC(=O)Nc3ccccc3)ccc2O[C@H]1CN(C)C(=O)Nc1cccc2ccccc12,inactive
7,C[C@H]1CC=CC[C@H](c2cccc(Cl)c2)NC(=O)[C@@H](Cc2ccccc2)N(C)C(=O)c2ccccc2O1,inactive
8,CC(C)NC(=O)N1Cc2cc(C(=O)NC3Cc4ccccc4C3)nc(-c3cccc(-c4cccnc4)c3)c2[C@@H]1CCO,active
9,COc1ccc(S(=O)(=O)Nc2ccc3c(c2)CC(=O)N([C@H](C)CO)C[C@@H](C)[C@H](CN(C)Cc2ccc(-c4ccccc4)cc2)O3)cc1,active
10,C[C@H]1CN([C@@H](C)CO)C(=O)c2cc(-c3cccc(C#N)c3)cnc2O[C@@H]1CN(C)C(=O)c1cnccn1,inactive
11,Cc1noc(C)c1NC(=O)Nc1ccc2c(c1)C(=O)N([C@@H](C)CO)C[C@H](C)[C@@H](CN(C)C(=O)Nc1c(C)noc1C)OCCCC[C@H](C)O2,inactive
12,COCCNC(=O)C[C@H]1CC[C@H]2[C@@H](COc3ccc(NC(=O)Nc4cccc(F)c4)cc3C(=O)N2C)O1,inactive
13,C[C@@H]1CN([C@H](C)CO)C(=O)c2cc(NS(=O)(=O)c3ccc(F)cc3)ccc2O[C@@H]1CN(C)S(=O)(=O)c1cn(C)cn1,inactive
14,CN1CCC2(CC1)CN(C(=O)CNC(N)=O)CCCN2C,inactive
15,C[C@@H]1CN([C@H](C)CO)C(=O)c2cc(-c3cccc(C#N)c3)cnc2O[C@H]1CN(C)C(=O)c1cnccn1,inactive
16,COc1ccc(CN(C)C[C@H]2OCCCC[C@H](C)Oc3ccc(NC(=O)NC(C)C)cc3C(=O)N([C@H](C)CO)C[C@H]2C)cc1,inactive
17,C[C@@H]1CN([C@@H](C)CO)C(=O)c2cc(NC(=O)Nc3ccc(C(F)(F)F)cc3)ccc2O[C@@H]1CN(C)Cc1ccc(Cl)c(Cl)c1,active
18,Cc1nn(C)cc1NC(=O)C[C@@H]1CC[C@H]2[C@H](COc3ccc(NC(=O)C4CCOCC4)cc3C(=O)N2C)O1,inactive
19,C/C(=C\CO)CC[C@H](C)CCC[C@H](C)CCCC(C)C,inactive
20,O=C(OCC1OC(OC(=O)c2cc(O)c(O)c(OC(=O)c3cc(O)c(O)c(O)c3)c2)C(OC(=O)c2cc(O)c(O)c(OC(=O)c3cc(O)c(O)c(O)c3)c2)C(OC(=O)c2cc(O)c(O)c(OC(=O)c3cc(O)c(O)c(O)c3)c2)C1OC(=O)c1cc(O)c(O)c(OC(=O)c2cc(O)c(O)c(O)c2)c1)c1cc(O)c(O)c(OC(=O)c2cc(O)c(O)c(O)c2)c1 (stereo not drawn),inactive
21,COc1ccc(NC(=O)Nc2ccc3c(c2)C(=O)N([C@@H](C)CO)C[C@@H](C)[C@H](CN(C)C(=O)Nc2c(C)noc2C)OCCCC[C@H](C)O3)cc1,inactive

row,SMILES,cytotoxicity call
1,COc1ccc2cc3[n+](cc2c1OC)CCc1cc2c(cc1-3)OCO2.[Cl-],inactive
2,C[C@H](CO)N1C[C@H](C)[C@H](CN(C)Cc2ccc(Oc3ccccc3)cc2)Oc2ccc(NC(=O)Nc3ccc4c(c3)OCO4)cc2C1=O,inactive
3,Cc1ccc(-c2cnc(-c3ccc(Br)cc3)o2)cc1,inactive
4,COc1ccc(S(=O)(=O)Nc2ccc3c(c2)C(=O)N([C@H](C)CO)C[C@@H](C)[C@H](CN(C)Cc2ccc(C(F)(F)F)cc2)OCCCC[C@H](C)O3)cc1,inactive
5,C[C@@H]1CCCCO[C@@H](CN(C)C(=O)Nc2ccccc2)[C@@H](C)CN([C@H](C)CO)C(=O)c2cc(NC(=O)Nc3ccccc3)ccc2O1,inactive
6,CN(C)C(=O)C[C@H]1CC[C@@H](NC(=O)C2CCOCC2)[C@H](CO)O1,inactive
7,Cc1ccc(S(=O)(=O)Nc2ccc3c(c2)C(=O)N([C@H](C)CO)C[C@H](C)[C@@H](CN(C)C(=O)CCC(F)(F)F)OCCCC[C@H](C)O3)cc1,inactive
8,CSCC[C@H](NC(=O)[C@H](Cc1c[nH]c2ccccc12)NC(=O)CNC(=O)[C@@H](NC(=O)[C@H](Cc1ccc(OS(=O)(=O)O)cc1)NC(=O)[C@H](CC(=O)O)NC(=O)[C@H](CCC(N)=O)NC(=O)[C@@H]1CCC(=O)N1)[C@@H](C)O)C(=O)N[C@@H](CC(=O)O)C(=O)N[C@@H](Cc1ccccc1)C(N)=O,inactive
9,Cc1noc(C)c1NC(=O)Nc1ccc2c(c1)C(=O)N([C@@H](C)CO)C[C@H](C)[C@@H](CN(C)C(=O)Nc1ccc3c(c1)OCO3)OCCCC[C@H](C)O2,inactive
10,O=C1CN(S(=O)(=O)Cc2ccccc2)C[C@@H]2[C@H](c3ccc(C#Cc4cccc(F)c4)cc3)[C@@H](CO)N12,inactive
11,COc1ccc2c3c([nH]c2c1)[C@@H](CO)N(C[C@]13CCN(CC1)C(=O)Nc1ccc(cc1)F)C(=O)c1ccc(cc1)F,inactive
12,COc1ccc(S(=O)(=O)Nc2ccc3c(c2)C(=O)N([C@H](C)CO)C[C@H](C)[C@@H](CN(C)C(=O)c2ccccc2)OCCCC[C@H](C)O3)cc1,inactive
13,C[C@H]1CN([C@@H](C)CO)C(=O)c2c(c3ccccc3n2C)-c2ccccc2CO[C@@H]1CN(C)Cc1ccc(-c2ccccc2)cc1,inactive
14,C[C@@H]1CN([C@H](C)CO)C(=O)c2cccc(NC(=O)Nc3ccc(C(F)(F)F)cc3)c2O[C@@H]1CN(C)Cc1ccc(Oc2ccccc2)cc1,active
15,C[C@H](CO)N1C[C@H](C)[C@@H](CN(C)C(=O)Nc2ccc(F)cc2)OCCCC[C@H](C)Oc2ccc(NS(=O)(=O)c3ccc(F)cc3)cc2C1=O,inactive
16,C[C@@H]1CN([C@H](C)CO)C(=O)c2cc(NC(=O)Nc3cccc4ccccc34)ccc2O[C@@H]1CN(C)C(=O)Nc1cccc2ccccc12,active
17,Cc1ccc(S(=O)(=O)Nc2ccc3c(c2)C(=O)N([C@H](C)CO)C[C@@H](C)[C@H](CN(C)C(=O)Nc2ccc(F)cc2)OCCCC[C@@H](C)O3)cc1,active
18,C[C@H](CO)N1C[C@H](C)[C@H](CN(C)C(=O)Cc2ccncc2)Oc2cc(C#CC3(O)CCCC3)ccc2S1(=O)=O,inactive
19,C[C@@H]1CN([C@H](C)CO)C(=O)c2cccc(NC(=O)Nc3ccc(C(F)(F)F)cc3)c2O[C@H]1CN(C)C(=O)NC1CCCCC1,inactive
20,CCCCc1oc2ccccc2c1C(=O)c1cc(I)c(OCCN(CC)CC)c(I)c1,active
21,C[C@@H]1CN([C@H](C)CO)C(=O)Cc2cc(NC(=O)Nc3ccc4c(c3)OCO4)ccc2O[C@@H]1CN(C)Cc1ccc(C(F)(F)F)cc1,active
